# Source: PubChem BioAssay AID1814 (Broad Institute, 2009)
# Screen size: about 300,000 compounds; about 22,000 (7.3%) were called active. About 2% were inconclusive and are not listed. Rule as the data show it: active = activity score below about -60%; inconclusive = mostly about -28% to -61%; inactive = positive scores. Only a selection was taken, and actives are over-represented in it overall.
# Test: Activators working through SNCA 5'UTR binding (MLPCN) (AID 1814)
# Conditions: alpha-synuclein 5'UTR reporter, activators screen; stronger effect = lower value; tested at 7.5 µM
row,Structure (SMILES),activity score
1,O=C(CSC1=NCCS1)Nc1nc(-c2ccccc2)cs1,-83% (active)
2,Cc1cccc(NC(=O)Nc2ccc3c(c2)OCO3)n1,-251% (active)
3,S=C(NCCC1=CCCCC1)Nc1ccccc1,-122% (active)
4,COc1ccc(/C=C/C(=O)Nc2c(C)nn(C)c2C)cc1COc1ccc(Br)cc1,50.9% (inactive)
5,COc1ccc(C(=O)/C=C/c2ccc(-c3ccccc3)cc2)cc1CSCC(=O)O,-90% (active)
6,COc1cc(OC)cc(-c2nc(=S)n3ccsc3n2)c1,-77.6% (active)
7,Cc1ccc(-c2nn(-c3cccc(F)c3)cc2CNCCc2ccncc2)o1,-74% (active)
8,Cc1ccccc1C(=O)Nc1ccc(N2CCCCCC2)cc1,-160% (active)
9,COc1ccccc1-c1nnc(SCC(=O)Nc2ccccc2)o1,-187% (active)
10,COc1ccc(-c2csc(NC3OC(=O)c4ccccc43)n2)cc1 (stereo unspecified),-114% (active)
11,COc1ccc(C2CC(c3cccs3)=NN2c2ccccc2)cc1 (stereo unspecified),-69% (active)
12,Cc1cccc(C(=O)Nc2ccc3c(c2)C(=O)N(CC(C)C)C3=O)c1,-149% (active)
13,CC(C)Cc1cc(C(=O)NCCc2ccccc2)no1,-169% (active)
14,Cn1c(Nc2cccc(Cl)c2)nc2ccccc21,-63.6% (active)
15,COC(=O)c1sccc1NC(=S)Nc1ccc(C)cc1,-77.8% (active)
16,CCn1nccc1C(=O)Nc1ccc(Cl)c(Cl)c1,-89.2% (active)
17,Cc1nc(NC(=O)c2ccc3c(c2)OCCO3)ccc1Br,-116% (active)
18,O=C(Cn1ncc(N2CCCC2)c(Br)c1=O)c1ccc(Cl)cc1,-92.2% (active)
19,COc1ccc2oc(C(=O)NCc3ccco3)c(C)c2c1,-92.6% (active)
20,CCc1c(C)sc(NC(=O)c2cccs2)c1C(N)=O,-151% (active)
21,COCC1CCCN(Cc2nc(-c3ccc4c(c3)OCO4)no2)C1 (stereo unspecified),-62.5% (active)
22,Cc1ccc2nc(Nc3ccccc3)cc(C)c2c1,-82.2% (active)

row,Structure (SMILES),activity score
1,O=C(CNC(=O)c1ccc(F)cc1)c1ccccc1,-128% (active)
2,COc1cccc(/C=N/NC(=O)c2[nH]nc3c2CCc2ccccc2-3)c1O,76.4% (inactive)
3,CCCCCn1c(=O)c(C(=O)OCC)c(Cl)c2ccccc21,92.6% (inactive)
4,CCc1ccc(NC2Nc3cc(C)nn3S2)cc1 (stereo unspecified),-79.3% (active)
5,COc1ccc2nc(N3CCN(C(=O)c4ccc([N+](=O)[O-])o4)CC3)sc2c1,-160% (active)
6,COC(=O)C1C(=O)c2c([nH]c(C(=O)OCCSC)c2C)CC1C (stereo unspecified),-117% (active)
7,COc1ccc(-c2noc(-c3cccc(OC)c3OC)n2)cc1OC,-193% (active)
8,COC(=O)c1ccc(CSc2ccc3nnc(-c4ccccc4)n3n2)o1,53.7% (inactive)
9,COc1cc(/C=N/Nc2nc3ccccc3s2)ccc1O,-82.9% (active)
10,Cc1ccc(Nc2nc(-c3ccc(O)cc3O)cs2)nc1,-189% (active)
11,O=[N+]([O-])c1ccccc1N/N=C1\CCc2ccccc21,-187% (active)
12,CCN1CCN(c2cc3nc(C)n(Cc4ccccc4)c(=O)c3cc2NC(=O)c2ccccc2F)CC1,65.1% (inactive)
13,O=C(NC(=S)Nc1cccc(-c2ccc(CO)o2)c1)c1cccs1,-80.9% (active)
14,O=C(Nc1ccc(N2CCOCC2)nc1)c1c(F)cccc1F,-91.2% (active)
15,O=S(=O)(Nc1ccc2nc(-c3ccco3)[nH]c2c1)c1ccccc1,-181% (active)
16,COc1ccccc1-c1nnc(SCC(=O)N2CC(C)CC(C)C2)o1 (stereo unspecified),45.8% (inactive)
17,CCOc1ccc(C(=O)Nc2nccs2)cc1[N+](=O)[O-],-123% (active)
18,O=C(CC1Nc2ccccc2NC1=O)Nc1ccccc1 (stereo unspecified),-128% (active)
19,CCN1CCN(C(=O)CSc2ccc(C)cc2)CC1,-69.7% (active)
20,COc1ccc(-c2nnc(SCC(=O)c3cccs3)o2)c(OC)c1,-106% (active)
21,COc1ccc(OCc2cc(C(=O)N3CCCC3)no2)c2ccccc12,-148% (active)
22,COc1ccc(C(=S)Nc2ccccc2)cc1,-134% (active)

row,Structure (SMILES),activity score
1,Oc1c(Br)cccc1/C=N/Nc1c(F)c(F)c(F)c(F)c1F,-72.3% (active)
2,COc1cc(NC(=O)c2cccs2)ccc1NC(=O)c1ccccc1Cl,-62.1% (active)
3,CCOC(=O)c1[nH]c2c(c1C)C(=O)CC(c1ccc(N(C)C)cc1)C2 (stereo unspecified),-105% (active)
4,O=C(Nc1ncccc1O)c1ccc(C(=O)c2ccccc2)cc1,-507% (active)
5,Cc1nonc1NC(=O)CSc1nc2ccccc2cc1C#N,-91.1% (active)
6,C=CCNC(=O)c1cc(-c2ccccc2O)on1,-65.4% (active)
7,FC(F)Oc1ccc(NC(=S)NCc2ccco2)cc1Cl,-62.2% (active)
8,CN1CCN(/N=C/c2ccc(-c3ccc([N+](=O)[O-])cc3)o2)CC1,-128% (active)
9,CCOc1ccc2[nH]c3nc(SCC(=O)NC4CCCC4)nnc3c2c1,-73.1% (active)
10,CCC(=O)Nc1nc2ccccc2n1Cc1ccccc1C,65.5% (inactive)
11,CN(C)c1ccnc2sc(C(=O)c3ccccc3)c(N)c12,-138% (active)
12,CC(=O)Nc1ccccc1C(=O)C(=O)Nc1ccc(F)cc1,-64.9% (active)
13,Cc1ccc(NC(=O)c2oc3ccccc3c2C)c([N+](=O)[O-])c1,-101% (active)
14,O=C(Cc1c(F)cccc1Cl)Nc1ncc([N+](=O)[O-])s1,-133% (active)
15,CCC(C)(C)c1ccc(Oc2ccc(NC(=O)COC(=O)C3=COCCO3)cc2)cc1,90.6% (inactive)
16,O=C(COc1ccc(Cl)cc1)Nc1ccccc1CO,-81.1% (active)
17,CN(Cc1ccccc1)C(=O)CSc1nc2ccccc2[nH]1,-93.7% (active)
18,CCC(C)Cn1c(O)cc2nn(-c3nc4ccccc4s3)c(=O)c-2c1C (stereo unspecified),97.8% (inactive)
19,CN(C(=O)CSc1nncc2ccccc12)C1CCCCC1,-107% (active)
20,COc1ccc(/C=C/C(=O)Nc2cccnc2)cc1OC,-72.4% (active)
21,C[C@@H]1C[C@@H]2O[C@H]2/C=C\C=C\C(=O)Cc2c(Cl)c(O)cc(O)c2C(=O)O1,-113% (active)
22,O=C(CSc1nnc2ccccn12)c1ccccc1,-81.7% (active)
